Bioassay records (PubChem)
Shown are actives, neighbours in structure and some others; about 2.3% of the full set was active somewhere.
Rin1 Abl inh = blocks binding of human Rin1 to Abl; P00519+Q13671; TR-FRET Rin1/Abl binding, biochemical; inhibition, % at 7.35 µM; 360,000 compounds, 0.4% hits; in the data active = inhibition above about 5%, passing the limit was not always enough
IDE cell inh = cellular human IDE inhibition. inhibition, % at 5.59 µM. HEK cells, FAbetaB cleavage, fluorescence polarization. 320,000 compounds, 0.41% hits;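 active = percent inhibition above the average of all tested compounds plus 3 SD, set per screening campaign, cut at about 16% in these data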;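 also: IDE supplied by intact live HEK cells; FP after avidin binding of uncleaved biotin substrate so inhibition keeps polarization high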
IDE cell activ = activators of human insulin-degrading enzyme in cells | P14735 | activation, % at 5.96 µM | 340,000 compounds, 0.073% hits | HEK cells, FAbeta-B cleavage, fluorescence polarization; 0% vehicle, 100% cell-free pure enzyme wells;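 active = activation above the mean of all tested compounds plus 3 SD, set per screening campaign, cut at about 17% in these data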
Calb FLC = C. albicans growth modulation with fluconazole; C. albicans CaCi-2 (fluconazole-resistant clinical isolate) + fluconazole, Alamar Blue growth, 48 h; growth inhibition, % (no concentration beside the values); 300,000 compounds, 0.57% hits; AID 1979;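 active = growth inhibition above about 58% in most replicates, limit read from the data, passing the limit was not always enough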;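 also: all wells also contain fluconazole at 8 µg/ml as a sub-toxic cotreatment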
Rpn11 inh = inhibitors of human proteasome Rpn11; O00487; human 26S proteasome, Ub4-pepOG fluorescence polarization; 20S core pre-blocked with epoxomicin; inhibition, % at 20 µM; 360,000 compounds, 0.59% hits;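 active = inhibition at 20 µM, scaled to each plate's controls, above about 33%, limit read from the data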
TPT1 inhibitor = inhibitors of Candida albicans tRNA 2'-phosphotransferase TPT1 | recombinant caTPT1, FP RNA substrate dephosphorylation | inhibition, % at 5 µM | 300,000 compounds, 0.81% hits;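 active = inhibition above the mean of all tested compounds plus 3 SD, set per screening campaign, cut at about 24% in these data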
IDE inh confirm = cellular human IDE inhibition, confirmation | shares compounds with IDE cell inh | HEK cells, FAbetaB cleavage, fluorescence polarization | inhibition, % at 5.59 µM | 1,200 compounds, 51% hits | AID 435028;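 active = mean inhibition across triplicate wells above the cutoff set by the earlier primary insulin-degrading enzyme screen, cut at about 16% in these data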
HEK cytotox = HEK cell cytotoxicity, counter-screen for IDE inhibitors; shares compounds with IDE cell inh; HEK293 cytotoxicity, ATP luminescence; inhibition, % at 5.59 µM; 1,200 compounds, 28% hits; AID 449730; in the data active = inhibition above about 22%
IDE FP artifact = fluorescence interference counter-screen for IDE inhibitors; shares compounds with IDE cell inh; FP counterscreen for fluorescent artifacts, IDE probe project; IC50, µM; 30 tested, under 10 active; AID 588718; call rule not given here
Each line names hits and unclear results; the compound was inactive in the other large screens (follow-up assays come after a bar, where shown); ! = a repeat was not active.

CCOc1ccccc1-n1c(SCC(N)=O)nnc1-c1cccnc1	IDE cell inh 17 | IDE inh confirm inactive | HEK cytotox inactive
CC1=C(C(N)=O)C(c2ccc(Br)cc2)n2nc(CCCO)nc2N1 (stereo not drawn)	none
Cc1cc(C(=O)CN2C(=O)C(=O)N(Cc3ccco3)C2=O)c(C)n1CCc1ccc(F)cc1	none (no result: Calb FLC, TPT1 inhibitor)
CC1CN(C(=O)CSc2nc(N)cc(N)n2)CC(C)O1 (stereo not drawn)	none (no result: Calb FLC, TPT1 inhibitor)
CCCCCCNC(=O)N[C@H](C(=O)NCCC[C@H]1CN2C(=NC[C@H]2C)N1CCC(c1ccccc1)c1ccccc1)C(C)O (stereo partly drawn)	IDE cell inh 16 (no result: Rin1 Abl inh, Calb FLC, Rpn11 inh) | IDE inh confirm inactive | HEK cytotox 38
O=C1c2ccccc2-c2onc3ccc(NCc4ccco4)c1c23	IDE cell inh 20 | IDE inh confirm 91 | HEK cytotox 27
COc1cc(/C=C2/SC(=S)N(C)C2=O)ccc1OC(=O)c1ccco1	IDE cell inh 24 | IDE inh confirm 63 | HEK cytotox inactive
O=C(O)c1ccccc1NS(=O)(=O)c1cccc(-n2sc3ccccc3c2=O)c1	IDE cell inh 90 | IDE inh confirm 73 | HEK cytotox inactive
Nc1c(SCCC(=O)O)ccc2c1C(=O)c1ccccc1C2=O	IDE cell inh 17 | IDE inh confirm inactive | HEK cytotox inactive
COc1cc(N=c2ssnc2Cl)c(OC)cc1Cl	IDE cell inh 18! | IDE inh confirm inactive | HEK cytotox 34
CN1OC[C@@H]2CN(C(=O)C(C)(C)C)[C@H](c3cccc(Oc4ccccc4)c3)C[C@@H]21	none (no result: IDE cell inh, IDE cell activ, Calb FLC, TPT1 inhibitor)
COc1ccc(NC(=O)CC(C)CC(=O)NCc2ccc(F)cc2)c(OC)c1 (stereo not drawn)	none
O=C(Nn1c(O)c(C=C2N=c3ccccc3=N2)sc1=S)c1ccccc1	IDE cell inh 20 | IDE inh confirm inactive | HEK cytotox inactive
CN(CC(=O)Nc1ccc2c(c1)CCC2)CC(=O)Nc1ccccc1Br	IDE cell inh 19 | IDE inh confirm inactive | HEK cytotox inactive
COc1cc(/C=C2\SC(=S)N(NC(C)=O)C2=O)ccc1OC(=O)c1ccco1	IDE cell inh 22 (no result: Calb FLC, TPT1 inhibitor) | IDE inh confirm 66 | HEK cytotox inactive | IDE FP artifact inactive
COc1cccc(/C=N/n2c(SC)nnc2-c2ccccc2)c1O	IDE cell inh 25 | IDE inh confirm 40 | HEK cytotox 27
CC(NC(=O)CCc1nnc(-c2ccc(-c3ccccc3)cc2)o1)c1nccs1 (stereo not drawn)	none
CCOc1ccc(C(C)=O)cc1COc1ccc(C)nc1[N+](=O)[O-]	none
CSc1nsc(SCC(=O)Nc2ccccc2C(=O)O)n1	IDE cell inh 17.0 | IDE inh confirm inactive | HEK cytotox inactive
CCOC(=O)c1c(NC(=O)c2ccc(Br)o2)sc(C)c1CC	none
Oc1cc(-n2cccn2)c(O)cc1-n1cccn1	IDE cell inh 36 | IDE inh confirm inactive | HEK cytotox 39
O=C(O)c1ccc(N=Cc2c(O)ccc3ccccc23)cc1	none
Cc1ccc(Cn2nnc3c(=O)[nH]c(C4CCN(S(=O)(=O)c5ccc(S(=O)(=O)NC6CC6)cc5)CC4)nc32)cc1	none
Cc1cc(CSc2ccccc2)ccc1NC(=O)c1ccc(CN2CCOCC2)cc1	IDE cell inh 25 | IDE inh confirm inactive | HEK cytotox 75
COc1cn(-c2ccccc2)nc1C(=O)NCc1ccccc1	none
COc1ccc2[nH]c3c(N4CCc5ccccc5C4)ncnc3c2c1	IDE cell inh 20.4 | IDE inh confirm inactive | HEK cytotox 72.7
CCOC(=O)N1CCN(c2ncnc3c2[nH]c2ccc(OC)cc23)CC1	IDE cell inh 41.1 | IDE inh confirm 26.2 | HEK cytotox inactive
CC(C)C[C@H]1CN=C(Nc2ccccc2)N1CCCC1CCCC1	none
CCc1ccc(OCC(=O)O/N=C(\N)c2cccnc2)cc1	IDE cell inh 17 (no result: IDE cell activ) | IDE inh confirm inactive | HEK cytotox inactive
Cc1ccc(C(O)c2ncc(-c3cccc(C(F)(F)F)c3)[nH]2)cc1F (stereo not drawn)	none (no result: IDE cell inh, IDE cell activ, Calb FLC, TPT1 inhibitor)
Cc1ccc(C2C=C(c3ccccc3)Nc3ncnn32)cc1 (stereo not drawn)	none
CCCn1c(Nc2nc3ccccc3n2C)nc2ccccc21	IDE cell inh 32, Calb FLC 102 | IDE inh confirm 24 | HEK cytotox inactive
CCNc1c2c3c(cccc3n(C)c1=O)C(=O)c1ccccc1-2	IDE cell inh 62 (no result: Rin1 Abl inh, IDE cell activ, Rpn11 inh) | IDE inh confirm 26 | HEK cytotox inactive
COc1ccc(-c2nnc3ccc(SCC(=O)Nc4nc5ccccc5s4)nn23)cc1OC	IDE cell inh 18 | IDE inh confirm inactive | HEK cytotox inactive
CN=c1scc(-c2ccccc2F)n1/N=C(\C)c1cccnc1	none
Cc1c(Cl)cccc1NC(=O)N1CCCN(c2nc(-c3ccccc3)ns2)CC1	IDE cell inh 17 | IDE inh confirm inactive | HEK cytotox 51
CCN1/C(=C/C=C/c2oc3ccc4ccccc4c3[n+]2CC)Oc2ccc3ccccc3c21	IDE cell inh 82.2 (no result: Rin1 Abl inh, IDE cell activ, Rpn11 inh) | IDE inh confirm 133.5 | HEK cytotox 112.2
COCCn1c(-c2ccco2)nc2nc3ccccc3nc21	none
Cc1ccc(/C=C/C(=O)NC(=S)Nc2ccc(S(=O)(=O)Nc3cc(C)on3)cc2)cc1	IDE cell inh 25 | IDE inh confirm 21 | HEK cytotox inactive
S=c1nccc(-c2cccs2)[nH]1	IDE cell inh 20 | IDE inh confirm inactive | HEK cytotox inactive
Cc1ccc2nc(C)c(CN3CCN(c4ccc([N+](=O)[O-])cc4Cl)CC3)n2c1	Calb FLC inconclusive
Cn1c(N)c(C(=O)COC(=O)CSc2ccc3ccccc3c2)c(=O)n(C)c1=O	IDE cell inh 18 | IDE inh confirm inactive | HEK cytotox inactive
Cc1ccc(-c2ccccc2NC(=O)CCl)o1	none
COc1cc(NCCCNC(C)C)c2nccc(C)c2c1	none (no result: IDE cell inh, Calb FLC, TPT1 inhibitor)
O=C(Nc1cccc(-n2cnnn2)c1)c1cccc(Cl)c1	IDE cell inh 18 (no result: Calb FLC) | IDE inh confirm inactive | HEK cytotox inactive
O=[N+]([O-])c1ccc(C2CCCC/C2=N/OCc2ccccc2F)c([N+](=O)[O-])c1 (stereo not drawn)	none
COc1ccc2[nH]c(C(=O)N/N=C/c3ccccc3OC)cc2c1	none
CN(C)S(=O)(=O)N1CCN(CC(O)COc2ccc(-c3ccccc3)cc2)CC1 (stereo not drawn)	IDE cell inh 17.5 | IDE inh confirm inactive | HEK cytotox inactive
O=C(Cc1n[nH]c(=O)c2ccccc12)OCC(=O)c1ccccc1	none (no result: Calb FLC, TPT1 inhibitor)
COc1ccc(OC)c(-c2oc3ccccc3c(=O)c2O)c1	none
CS(=O)(=O)N1CC2CCCN2c2ccc(C(F)(F)F)cc21 (stereo not drawn)	none
